Experiment [1] concerns the target Glutathione peroxidase 1 (Homo sapiens) (UniProt P07203). In words: Primary qHTS Assay for Inhibitors of Recombinant Selenoprotein Glutathione Peroxidase 1 (GPX1) (AID 1845191). Further: nearly all actives have a fitted effect of over 65% in size. Put shortly:
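NADPH consumption tracked by fluorescence at 340/450 nm between t=0 and t=15 min, room temperature. Final mix: 10 nM GPX1, 100 nM glutathione reductase, 1 mM GSH, 0.5 mM NADPH, 0.5 mM cumene hydroperoxide, 0.01% BSA; 30 min compound–enzyme preincubation.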

Experiment [2] deals with Phospholipid hydroperoxide glutathione peroxidase GPX4 (Homo sapiens) (UniProt P36969). In words: Primary qHTS Assay for Inhibitors of Recombinant Selenoprotein Glutathione Peroxidase 4 (GPX4) (AID 1845192). Further: nearly all actives have a fitted effect of over 65% in size. Put shortly:
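NADPH consumption followed by fluorescence at 340/450 nm, t=0 and after 15 min at room temperature. Reaction started with cumene hydroperoxide (0.5 mM final) after 30 min compound–GPX4 preincubation; final 200 nM GPX4, 100 nM GR, 1 mM GSH, 0.5 mM NADPH.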
(In qHTS, concentration-response curves come from the screen itself.)

In experiment [3] the target is Luciferin 4-monooxygenase (Photinus pyralis) (UniProt P08659). Put plainly: Primary firefly luciferase (FLuc) qHTS assay for identification of artifact compounds. (AID 1845220). Further: nearly all actives have a fitted effect of over 60% in size. Put shortly: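 Cell-free, 1536-well qHTS. Buffer pH 7.6 with 0.01% Tween-20 and 0.05% BSA; 10 uM D-luciferin, 10 uM ATP; 10 nM P. pyralis luciferase; luminescence after 5 min.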
A short description of experiment [4]: Primary fluorescence-based thiol-reactive (MSTI) qHTS assay for identification of artifact compounds. (AID 1845221). Further: nearly all actives have a fitted effect of over 65% in size. Further: potency means the concentration at half of the fitted maximal effect. Put shortly: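 qHTS titration of compound; 4 uM MSTI, PBS pH 7.4, 2% DMSO; 1 h RT, dark; fluorescence 525/598 nm; normalized to Acetyl-MSTI and MSTI; 4-parameter Hill fit.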
For experiment [5], the system named is Nanoluciferase (engineered Oplophorus gracilirostris luciferase). Put plainly: Primary Nanoluciferase (NLuc) qHTS assay for identification of artifact compounds. (AID 1845222). Further: series mostly up to about 54 µM. Put shortly: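 Compounds are pinned into diluted (1:55) conditioned medium of NLuc-expressing S16 cells and held 15 min at room temperature protected from light. Nano-Glo substrate follows, and luminescence is read 5 min later.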

The nature of experiment [6]: Primary redox qHTS assay for identification of artifact compounds. (AID 1845223). The method, boiled down:
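Redox-cycling detection via DTT (250 uM final) oxidation coupled to Amplex Red (25 uM)/HRP (250 mU/mL) in HBSS. 15 min preincubation plus 30 min after DTT, room temperature. Ex/Em 525/598 nm; 4-parameter Hill fit against DMSO and 10 uM DA3003.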

Molecules are shown by their SMILES. Values without a mark were called inactive. Records with an inconclusive call do not appear. Activity calls are given as the source filed them. The call rests on the fitted dose curve; in most records, active means well fitted curve in the direction sought with a large enough effect; inconclusive means small, poorly fitted or top-dose-only effect, or another doubt; inactive means no such curve, though single readings can be large; an effect the other way counts as inactive or inconclusive.

Sequence of Glutathione peroxidase 1 (Homo sapiens) (P07203 whole entry, looked up): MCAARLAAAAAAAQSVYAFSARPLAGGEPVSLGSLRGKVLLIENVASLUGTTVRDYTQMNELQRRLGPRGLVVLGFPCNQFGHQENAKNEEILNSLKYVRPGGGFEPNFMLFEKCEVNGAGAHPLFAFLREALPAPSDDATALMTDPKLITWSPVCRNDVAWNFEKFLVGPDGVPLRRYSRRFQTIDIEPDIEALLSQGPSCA
Sequence of Phospholipid hydroperoxide glutathione peroxidase GPX4 (Homo sapiens) (P36969 whole entry, looked up): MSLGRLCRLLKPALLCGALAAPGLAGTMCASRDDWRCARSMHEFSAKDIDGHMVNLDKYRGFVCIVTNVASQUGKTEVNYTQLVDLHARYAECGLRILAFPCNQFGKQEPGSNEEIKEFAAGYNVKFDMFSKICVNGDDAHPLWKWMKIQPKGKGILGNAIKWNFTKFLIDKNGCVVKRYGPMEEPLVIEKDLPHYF

In the case of `C=C1CCC2C(C)(CO[C@@H]3O[C@H](CO)[C@@H](O)[C@H](O)[C@H]3O)C(O)CCC2(C)C1C(=O)CC1=CCOC1=O` (stereo not given in full), the Potency entry in experiment [1], in experiment [2], in experiment [3], in experiment [5] and in experiment [6] was “inactive” throughout. In experiment [4], the Potency was 10.3 µM (active).

Turning to `C=C1CC[C@H]2[C@@](C)(CCC[C@@]2(C)C(=O)O)[C@@H]1CCC(C)CCO` (stereo not given in full), the Potency entry in experiment [1], in experiment [2], in experiment [3], in experiment [4], in experiment [5] and in experiment [6] was “inactive” each time.

On to `C=CC1C(O[C@@H]2O[C@H](CO)[C@@H](O)[C@H](O)[C@H]2O)OC=C(C(=O)OC)C1CC(=O)O` (stereo not given in full), for which the Potency result in experiment [1], in experiment [2], in experiment [3], in experiment [4] and in experiment [6] was “inactive” each time.

As for `CC12CCC3c4ccc(O)cc4CCC3C1CCC2OC1OC(C(=O)O)C(O)C(O)C1O` (stereo not given), the Potency result in experiment [1], in experiment [2], in experiment [3], in experiment [4] and in experiment [6] was “inactive” each time.

As for `CC1(C)CC[C@]2(C(=O)O)CC[C@]3(C)C(=CCC4[C@@]5(C)CC[C@H](O[C@@H]6O[C@H](C(=O)O)[C@@H](O)[C@H](O)[C@H]6O)C(C)(CO)C5CC[C@]43C)C2C1` (stereo not given in full), the Potency result in experiment [1], in experiment [2], in experiment [3], in experiment [4], in experiment [5] and in experiment [6] was “inactive” throughout.

With `CNC(=O)c1ccc(Nc2ncc(C(F)(F)F)c(NCc3nccnc3N(C)S(C)(=O)=O)n2)cc1`, the Potency entry in experiment [1], in experiment [2], in experiment [3], in experiment [4], in experiment [5] and in experiment [6] was “inactive” each time.

As to `CC/C=C/CC1=C(CCCCCCCC(=O)O)CCC1=O`, the Potency entry in experiment [1], in experiment [2], in experiment [3], in experiment [4] and in experiment [6] was “inactive” in each case.

For the compound `C=CC(C)(C)C1(CC2NC(=O)C3CCCN3C2=O)C(=O)Nc2cc3c(cc21)C=CC(C)(C)O3` (stereo not given), the Potency entry in experiment [1], in experiment [2], in experiment [3], in experiment [4], in experiment [5] and in experiment [6] was “inactive” in each case.

`CCC(=O)NS(=O)(=O)c1ccc(-c2c(-c3ccccc3)noc2C)cc1`: the Potency entry in experiment [1], in experiment [2], in experiment [3], in experiment [4] and in experiment [6] was “inactive” throughout.

As to `NC(=O)[C@H]1CCCCc2c1[nH]c1ccc(Cl)cc21`, the Potency result in experiment [1], in experiment [2], in experiment [3], in experiment [4] and in experiment [6] was “inactive” each time.

Regarding `CC1=C(CC(=O)O)c2cc(F)ccc2C1=Cc1ccc(S(C)(=O)=O)cc1`, the Potency entry in experiment [1], in experiment [2], in experiment [3], in experiment [4] and in experiment [6] was “inactive” throughout.

With `N#Cc1ccnc(N2C(=O)CC[C@H]2C(=O)N(c2cncc(F)c2)[C@H](C(=O)NC2CC(F)(F)C2)c2ccccc2Cl)c1`, the Potency result in experiment [1], in experiment [2], in experiment [3], in experiment [4] and in experiment [6] was “inactive” throughout.

Turning to `C[C@@H](Nc1cc(NS(=O)(=O)N2CCC2)nc(SCc2cccc(F)c2F)n1)[C@@H](O)CO`, the Potency entry in experiment [1], in experiment [2], in experiment [3], in experiment [4], in experiment [5] and in experiment [6] was “inactive” each time.

As to `COc1cc(C2OCC3C(c4ccc(OC5OC(CO)C(O)C(O)C5O)c(OC)c4)OCC23)ccc1O` (stereo not given), the Potency result in experiment [1], in experiment [2], in experiment [3], in experiment [4], in experiment [5] and in experiment [6] was “inactive” in each case.

As for `CC(=O)OC1C=C(C(=O)O)C2(CO)CCC(C)C(C)(CCc3ccoc3)C2C1` (stereo not given), the Potency result in experiment [1], in experiment [2], in experiment [3], in experiment [4] and in experiment [6] was “inactive” each time.

With `CC[C@H]1OC(=O)[C@H](C)[C@@H](O[C@H]2C[C@@](C)(OC)[C@@H](O)[C@H](C)O2)[C@H](C)[C@@H](O[C@@H]2O[C@H](C)C[C@H](N(C)C)[C@H]2O)[C@@](C)(O)C[C@@H](C)[C@@H]2N[C@@H](COCCOC)OC([C@H]2C)[C@]1(C)O`, the Potency result in experiment [1], in experiment [2], in experiment [3], in experiment [4], in experiment [5] and in experiment [6] was “inactive” throughout.

With `CC(=O)O[C@H](C[C@@H](C)[C@H]1C(=O)[C@H](O)[C@@]2(C)[C@@H]3CCC4C(C)(C)[C@@H](O[C@@H]5OC[C@H](O)[C@H](O)[C@H]5O)CC[C@@]45C[C@@]35CC[C@]12C)[C@@H]1OC1(C)C` (stereo not given in full), the Potency result in experiment [1], in experiment [2], in experiment [3], in experiment [4], in experiment [5] and in experiment [6] was “inactive” in each case.

For `C=CC(C)(CC/C=C(\C)CC/C=C(\C)CC(O)/C=C(\C)C(=O)O)O[C@@H]1O[C@H](CO)[C@@H](O)[C@H](O)[C@H]1O[C@@H]1O[C@H](CO)[C@@H](O)[C@H](O)[C@H]1O` (stereo not given in full), the Potency result in experiment [1], in experiment [2], in experiment [3], in experiment [4] and in experiment [6] was “inactive” in each case.

Turning to `CC[C@H]1OC(=O)C[C@@H](O)[C@H](C)[C@@H](O[C@@H]2O[C@H](C)[C@@H](O)[C@H](N(C)C)[C@H]2O)[C@@H](CCN2C[C@H](C)C[C@H](C)C2)C[C@@H](C)C(=O)/C=C/C(C)=C/[C@@H]1CO[C@@H]1O[C@H](C)[C@@H](O)[C@@H](OC)[C@H]1OC`, the Potency entry in experiment [1], in experiment [2], in experiment [3], in experiment [4] and in experiment [6] was “inactive” in each case.

In the case of `CC1(C)C(=O)N2c3ccccc3[C@]3(CC(n4cnc5ccccc5c4=O)C(=O)O3)[C@H]2N1O` (stereo not given in full), the Potency entry in experiment [1], in experiment [2], in experiment [3], in experiment [4] and in experiment [6] was “inactive” throughout.

Take `CC(C)=CC/C=C(/C)[C@H]1CC[C@]2(C)[C@@H]1[C@H](O)CC1[C@@]3(C)CC[C@H](O)C(C)(C)[C@@H]3[C@@H](O[C@@H]3O[C@H](CO)[C@@H](O)[C@H](O)[C@H]3O[C@@H]3O[C@@H](C)[C@H](O)[C@@H](O)[C@H]3O)C[C@]12C` (stereo not given in full): the Potency entry in experiment [1], in experiment [2], in experiment [3], in experiment [4] and in experiment [6] was “inactive” in each case.

In the case of `Cc1nc2c(-c3cnc(N)nc3)nc(N3CCOCC3)nc2n1C(C)C`, the Potency result in experiment [1], in experiment [2], in experiment [3], in experiment [4], in experiment [5] and in experiment [6] was “inactive” each time.

On to `COc1cc(/C=C/C(=O)O[C@H]2[C@H](O)[C@@H](CO)O[C@@]2(CO)O[C@H]2O[C@H](COC(=O)c3ccc(O)cc3)[C@@H](O)[C@H](O)[C@H]2O)cc(OC)c1OC`, for which the Potency entry in experiment [1], in experiment [2], in experiment [3], in experiment [4] and in experiment [6] was “inactive” in each case.

These data come from PubChem BioAssay (NCATS).
